# High-throughput results (PubChem BioAssay)
# USP30 block: human USP30 deubiquitinase inhibition; Q70CQ3; purified USP30, Ub-rhodamine cleavage fluorescence; inhibition, % at 25 µM; actives 5.3% (n = 47,000)
# Target sequence (Q70CQ3 whole entry, looked up): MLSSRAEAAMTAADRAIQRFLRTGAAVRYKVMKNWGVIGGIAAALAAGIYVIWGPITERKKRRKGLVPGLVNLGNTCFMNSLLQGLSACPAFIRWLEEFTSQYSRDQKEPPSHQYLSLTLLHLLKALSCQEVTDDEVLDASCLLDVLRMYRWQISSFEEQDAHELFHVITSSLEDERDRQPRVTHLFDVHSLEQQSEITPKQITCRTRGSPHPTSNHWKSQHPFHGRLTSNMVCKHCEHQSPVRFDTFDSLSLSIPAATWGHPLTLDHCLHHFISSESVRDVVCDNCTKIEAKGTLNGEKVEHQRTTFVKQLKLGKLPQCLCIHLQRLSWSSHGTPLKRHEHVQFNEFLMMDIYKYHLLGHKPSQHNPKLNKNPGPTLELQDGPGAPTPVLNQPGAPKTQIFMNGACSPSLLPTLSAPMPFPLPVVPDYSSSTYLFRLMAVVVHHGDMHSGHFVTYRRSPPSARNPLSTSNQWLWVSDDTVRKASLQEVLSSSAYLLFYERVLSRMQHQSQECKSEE
# USP28 inh: blocks human USP28 ubiquitin-rhodamine cleavage; Q96RU2; purified USP28, Ub-rhodamine cleavage fluorescence, 30 min; inhibition, % at 25 µM; actives 3% (n = 47,000); AID 1645857
# USP8 inh: human USP8 deubiquitinase inhibition; P40818; purified USP8, Ub-rhodamine cleavage fluorescence, 30 min; inhibition, % at 20 µM; actives 4.2% (n = 47,000); AID 1645853
# USP17 inh: human USP17-like deubiquitinase inhibition; A8MUK1; AID 1645855; inhibition, % at 50 µM; actives 6.5% (n = 47,000); purified USP17, Ub-rhodamine cleavage fluorescence, 3 h
# * = called active by the depositor. Most compounds without a hit are left out; they make up all but 13% or so of the library. No stated cut-off is given here; in the data, active means inhibition above about 30%; inactive means the rest.
SMILES,USP30 block,USP28 inh,USP8 inh,USP17 inh
CC1CC[C@@]2(NC1)O[C@H]1C[C@H]3[C@@H]4CC=C5C[C@@H](O)CC[C@]5(C)[C@H]4CC[C@]3(C)[C@H]1[C@@H]2C (some centres not stated),37.6*,31.2*,-5.3,51.7*
O=[N+]([O-])c1ccc(NCCCN2CCOCC2)c2ncccc12,-18.9,1.8,-60.4,6.6
CO[C@@H]1C[C@@H](C[C@H]2CC[C@H](C)[C@@H]([C@@H](C)C(=O)O)O2)O[C@]2(O[C@](C)([C@H]3CC[C@@](C)([C@@H]4O[C@@H]([C@H]5O[C@@](O)(CO)[C@H](C)C[C@@H]5C)C[C@@H]4C)O3)C[C@H]2C)[C@@H]1C,13.6,4.3,4.1,13.3
CC(C)CNC(=O)C1=NOC2(CCNC2)C1 (configuration not stated),-2.9,-11.6,-186.2,-22.0
CCC(CC)n1[nH]c(=O)c2c1NC(=O)CSC2c1ccc2c(c1)OCO2 (configuration not stated),15.7,27.8,43.4*,64.8*
COC(=O)[C@]1(O)O[C@@]2(C(=O)OC)c3c(oc4cc(C)cc(O)c4c3=O)[C@H]3c4c(oc5cc(C)cc(O)c5c4=O)C[C@H]1[C@H]32,-7.9,28.8,-156.9,53.3*
